{"source": "PubChem BioAssay (NCATS)", "note": "Results filed as inconclusive are left out. Values without a mark were called inactive. Activity calls are given as the source filed them. Calls come from the whole dose curve; as a rule, active = well fitted inhibition curve with a large enough effect; inconclusive = small, poorly fitted or top-dose-only effect; inactive = flat fitted curve, though single readings scatter. % is set by controls: 0 for no effect and ±100 for the full control effect.", "data": [{"target": "Phospholipid hydroperoxide glutathione peroxidase GPX4 (Homo sapiens) (UniProt P36969)", "sequence (P36969 whole entry, looked up)": "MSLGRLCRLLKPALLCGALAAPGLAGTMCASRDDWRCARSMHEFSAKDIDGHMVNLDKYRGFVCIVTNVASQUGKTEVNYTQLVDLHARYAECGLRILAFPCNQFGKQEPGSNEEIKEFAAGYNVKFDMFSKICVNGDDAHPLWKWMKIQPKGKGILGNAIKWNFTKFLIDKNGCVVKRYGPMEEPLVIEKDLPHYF", "assay": "Primary qHTS Assay for Inhibitors of Recombinant Selenoprotein Glutathione Peroxidase 4 (GPX4) (AID 1845192); note: nearly all actives have a fitted effect of over 65% in size", "conditions": "recombinant GPX4, GR-coupled NADPH fluorescence, 15 min; series mostly up to 50 µM; activity change, negative = inhibition: at the top concentration", "procedure,_shortened": "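GR-coupled assay: recombinant GPX4 preincubated 30 min with compound at room temperature; final 200 nM GPX4, 1 mM GSH, 0.5 mM cumene hydroperoxide, 0.5 mM NADPH, 100 nM GR, 0.01% BSA, pH 7.5 Tris. NADPH fluorescence (340/450 nm) read at 0 and 15 min.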", "units": {"activity change, negative = inhibition": "%"}, "values": [{"smiles": "COc1cc(/C=C(\\C#N)C(=O)Nc2nnc(C(F)(F)F)s2)ccc1OCc1ccc(C(F)(F)F)cc1C(F)(F)F", "outcome": "inactive"}, {"smiles": "NC(N)=NC(N)=Nc1cccc(Cl)c1", "activity change, negative = inhibition": -15.5}, {"smiles": "Oc1cc2c(cc1O)C(c1ccccc1)CNCC2", "note": "(stereo unspecified)", "activity change, negative = inhibition": 4.12}, {"smiles": "CC#CCOC(=O)c1c(C)nc2sc3c(c2c1N)CCC(O)C3", "note": "(stereo unspecified)", "outcome": "inactive"}, {"smiles": "NCCNS(=O)(=O)c1cccc2c(Cl)cccc12", "outcome": "inactive"}, {"smiles": "CCCn1c(=O)c2c(ncn2C)n(CCC)c1=O", "activity change, negative = inhibition": -10.7}, {"smiles": "CNCCNS(=O)(=O)c1cccc2cnccc12", "activity change, negative = inhibition": -14.8}, {"smiles": "Cn1c(=O)c2c(nc(/C=C/c3cccc(Cl)c3)n2C)n(C)c1=O", "outcome": "inactive"}, {"smiles": "CCCCCCCCCCCCCCSCC(=O)O", "activity change, negative = inhibition": 0.869}, {"smiles": "Nc1ccc(-c2nc3ccc(-c4nc5ccc(N)cc5[nH]4)cc3[nH]2)cc1", "activity change, negative = inhibition": -11.3}, {"smiles": "Cc1nc(N=Nc2cc(S(=O)(=O)O)c3cc([N+](=O)[O-])cc(S(=O)(=O)O)c3c2)c(COP(=O)(O)O)c(C=O)c1O", "outcome": "inactive"}, {"smiles": "O=C(O)[C@H]1NCCC[C@H]1C(=O)O", "activity change, negative = inhibition": 1.68}, {"smiles": "C[C@]12C=CC(=O)C=C1CC[C@@H]1C2=CC[C@]2(C)[C@@H](C(=O)CN3CCN(c4cc(N5CCCC5)nc(N5CCCC5)n4)CC3)CC[C@@H]12", "activity change, negative = inhibition": -27.6}, {"smiles": "C[N+](C)(C)CC=O", "activity change, negative = inhibition": -14.9}, {"smiles": "Cc1cccc(C)c1OCC(N)C(C)C", "note": "(stereo unspecified)", "outcome": "inactive"}, {"smiles": "COCc1nc2c([nH]1)c(=O)n(C)c(=O)n2CC(C)C", "activity change, negative = inhibition": 0.858}, {"smiles": "CN1C2CCC1CC(OC(c1ccccc1)c1ccccc1)C2", "note": "(stereo unspecified)", "activity change, negative = inhibition": 1.46}, {"smiles": "COc1ccccc1N1CCN(CCCCN2C(=O)c3ccccc3C2=O)CC1", "outcome": "inactive"}, {"smiles": "Nc1ncnc2c1ncn2C1CCCC1", "activity change, negative = inhibition": 1.02}, {"smiles": "Cc1cc(Cn2cnc3c2C[C@@H](C(=O)O)N(C(=O)C(c2ccccc2)c2ccccc2)C3)ccc1N", "activity change, negative = inhibition": 0.453}, {"smiles": "O=C(O)CCC(=O)N1CCCC1C(=O)O", "note": "(stereo unspecified)", "outcome": "inactive"}, {"smiles": "COC(=O)[C@H](NC(=O)c1cc(-c2ccccc2)nc2ccccc12)c1ccccc1", "activity change, negative = inhibition": 3.38}, {"smiles": "COc1ccc(CCN(C)CCc2ccc(OC)c(OC)c2)cc1OC", "activity change, negative = inhibition": 4.69}, {"smiles": "C=C1C(=O)O[C@@H]2[C@H]3O[C@]3(C)CCC=C(C)CC[C@@H]12", "outcome": "inactive"}, {"smiles": "Nc1nc2c(nc(Br)n2C2OC3COP(=O)(O)O[C@@H]3C2O)c(=O)[nH]1", "note": "(stereo partly specified)", "outcome": "inactive"}, {"smiles": "O=C(O)C1=CCCN(CCON=C(c2ccccc2)c2ccccc2)C1", "outcome": "inactive"}, {"smiles": "O=C(O)c1ccccc1Nc1ccccc1", "activity change, negative = inhibition": 3.71}, {"smiles": "N=S(=O)(O)Cc1noc2ccccc12", "outcome": "inactive"}, {"smiles": "CC1CNCCN1S(=O)(=O)c1cccc2cnccc12", "note": "(stereo unspecified)", "activity change, negative = inhibition": -6.82}, {"smiles": "NC1(C(=O)O)CC1", "outcome": "inactive"}, {"smiles": "C[C@@H](NCCc1ccc(O)cc1)[C@@H](O)c1ccc(O)cc1", "outcome": "inactive"}, {"smiles": "COc1ccc(C(=O)NCc2cccnc2)cc1C(=O)NCc1cccnc1", "activity change, negative = inhibition": 4.38}, {"smiles": "CN(C)CCCc1cc(C(=O)Nc2ccc(-c3ccncc3)cc2)ccc1O", "outcome": "inactive"}, {"smiles": "CCCCCCN(CCCCCC)C(=O)Cc1c(-c2ccc(F)cc2)[nH]c2ccccc12", "outcome": "inactive"}, {"smiles": "CC(C)(C)c1cc(/C=C(\\C#N)C(N)=S)cc(C(C)(C)C)c1O", "outcome": "inactive"}, {"smiles": "COc1cc2c(CCNC(C)=O)c[nH]c2cc1O", "outcome": "inactive"}]}]}
